The compounds below were run on MDA-MB-231 (assay: relative cell viability, compound + erastin, vs DMSO (fraction of DMSO control); higher = less growth inhibition). Conditions: 72 h.
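Also: viability read by CCK-8 kit in 96-well plates, part of a combination screen pairing lipid-metabolism-targeting compounds with erastin.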

Row | SMILES | relative cell viability
1 | CC(C)(O)c1ccccc1CC[C@@H](SCC1(CC(=O)O)CC1)c1cccc(/C=C/c2ccc3ccc(Cl)cc3n2)c1 [Montelukast] + CCOc1ccccc1-n1c(C(C)N2CCN(C(=O)COc3ccc(Cl)cc3)CC2)nc2ccccc2c1=O [erastin] | 0.829
2 | O=C(CCCCc1ccc2c(c1)OCO2)N1CCCCC1 + CCOc1ccccc1-n1c(C(C)N2CCN(C(=O)COc3ccc(Cl)cc3)CC2)nc2ccccc2c1=O [erastin] | 0.35
3 | CCCCCCCCCCCC1=C(O)C(=O)C=C(O)C1=O [Embelin] + CCOc1ccccc1-n1c(C(C)N2CCN(C(=O)COc3ccc(Cl)cc3)CC2)nc2ccccc2c1=O [erastin] | 0.575
4 | CC(C)C1=CC2=CC[C@@H]3[C@](C)(CCC[C@@]3(C)C(=O)O)[C@H]2CC1 [Abietic Acid] + CCOc1ccccc1-n1c(C(C)N2CCN(C(=O)COc3ccc(Cl)cc3)CC2)nc2ccccc2c1=O [erastin] | 1.04
5 | Cc1cccc(Nc2cc(Cl)nc(SCC(=O)O)n2)c1C [Pirinixic Acid] + CCOc1ccccc1-n1c(C(C)N2CCN(C(=O)COc3ccc(Cl)cc3)CC2)nc2ccccc2c1=O [erastin] | 0.74
6 | CS(=O)(=O)c1ccc(-c2nnc(/C=C/c3nnc(-c4ccc(C#N)cc4)o3)n2-c2ccccc2Cl)nc1 + CCOc1ccccc1-n1c(C(C)N2CCN(C(=O)COc3ccc(Cl)cc3)CC2)nc2ccccc2c1=O [erastin] | 0.668
7 | CNC(=O)c1cccc(NC(=O)N2CCC(Oc3ccccc3Cl)CC2)c1 + CCOc1ccccc1-n1c(C(C)N2CCN(C(=O)COc3ccc(Cl)cc3)CC2)nc2ccccc2c1=O [erastin] | 0.523
